Here are results for 37 compounds from article PMC5540273 (PLoS ONE, 2017).
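Also: KINOMEscan kinase panel screen.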

In one test the test system is ULK1. The note with it: concentration: 1 μM, replicates: in singlicate; n = 1.
With `Nc1nc(N)c2nc(-c3ccccc3)[nH]c2n1` [SKF-12778], the “%Inh” value was 16%. On the same count and under the same terms, in the case of `COc1ccc(-c2cc3c(C)nc(N)nc3n([C@H]3CC[C@H](O)CC3)c2=O)cn1` it was 0%; in that of `Cc1ccccc1COc1cc(-n2cnc3cc(Cl)ccc32)sc1C(N)=O` [GW813349], 0%. With `COc1ccc(-n2cnc3c(N)ncnc32)cc1` [SKF-97236], the “%Inh” value was 21%. Still for that read-out and setting: in the case of `COC(=O)c1c(-c2ccccc2)c2cc(C)ccc2c(=O)n1Cc1ccccc1` it was 0%; in that of `O=C(Nc1n[nH]c2cc(-c3ccccc3F)ccc12)C1CC1` [SB-733371], 2%; in that of `COc1cc(Nc2nccc(N3CCC(NC(=O)C4COc5ccccc5O4)C3)n2)cc(OC)c1OC` (stereo not shown) [GSK1379761], 8%.

For the compound `O=C(Nc1n[nH]c2nc(-c3ccccc3)c(Cl)cc12)C1CC1` [SB-734909], the “%Inh” value is reported as 22%. Still for that read-out and setting: the result for `O=c1cc(N2CCOCC2)nc2n(Cc3ccc(F)c(Cl)c3)ccn12` [GSK2297099] reads 16%.

The next test concerns ULK2. The note with it: concentration: 1 μM, replicates: in singlicate; n = 1.
Turning to `Cl.c1ccc(Cn2cnc3cc(Nc4ncnc5ccccc45)ccc32)cc1` [GW272142], the “%Inh” value is listed as 0%. Still for that read-out and setting: the result for `O=C(Nc1ccc2c(c1)OCO2)NC1CCN(c2ccnc(NCc3ccc(F)cc3)n2)CC1` [GSK1379859] reads 0%. Same read-out and setting: the result for `CCn1c(-c2ccoc2)nc2cnccc21` [SB-733887] reads 4%. On the same count and under the same terms, in the case of `COc1cc2nccc(Nc3ccc(OCc4ccc(NC(C)=O)cc4)cc3)c2cc1OC.Cl` [GW440135] it was 0%. Regarding `CCC(=O)c1c(-c2ccccc2)c2cc(Cl)ccc2c(=O)n1Cc1cc(S(C)(=O)=O)n(CC(F)F)n1`, the “%Inh” value turned out to be 0%.

As for `Nc1nc(-c2ccccc2F)c(-c2ccnc3ccccc23)s1` [GW560459], the “%Inh” value is 0%.

Consider `COc1ccc(-c2coc3ccc(-c4nnc(SCc5cccc(C#N)c5)o4)cc23)cc1`, for which the “%Inh” value was found to be 5%. On the same count and under the same terms, the result for `CCn1c(-c2nonc2N)nc2ccccc21` [SB-693162/GW549034] reads 31%. The same measure, in the same setting: in the case of `Nc1ncnc2c1ncn2-c1cccc(F)c1` [SKF-97560] it was 26%; in that of `COc1cc2ncn(-c3cc(OCc4ccc(S(C)(=O)=O)cc4)c(C(N)=O)s3)c2cc1OC` [GW869979], 6%. The same measure, in the same setting: in the case of `Cc1c(Cn2c(C)nn3c(=O)cc(N4CCO[C@H](C)C4)nc23)cccc1C(F)(F)F` [GSK2373690] it was 0%; in that of `COC(=O)c1c(-c2ccccc2)c2cc(Br)ccc2c(=O)n1Cc1ccc(S(C)(=O)=O)cc1`, 13%. For `COc1cc2ncn(-c3cc(OCc4ccncc4Br)c(C(N)=O)s3)c2cc1OC` [GW854278], the “%Inh” value turned out to be 0%. Still for that read-out and setting: the result for `O=C1NC(=O)C(c2ccccc2)=C1Nc1cccc(O)c1` [SB-390534] reads 12%; that for `COc1ccc(CNC(=O)NC2CCN(c3ccnc(Nc4ccc(F)cc4)n3)C2)cc1` (stereo not shown) [GSK1379706], 0%; that for `COc1cc2nccc(Nc3cccc(Oc4ccccc4)c3)c2cc1OC.Cl` [GW284543], 15%. Same read-out and setting: in the case of `Cc1nnc(-c2ccc(C)c(-c3ccc(C(=O)O)cc3)c2)o1` [GW608005] it was 0%; in that of `Cc1cccc(-c2nc(Nc3ccc4c(cnn4C)c3)c3ccccc3n2)n1` [GW876731], 13%; in that of `Cc1nc(N(C)[C@H]2CN(C(=O)CC#N)CC[C@H]2C)c2cc[nH]c2n1`, 8%. Turning to `COc1cc(Nc2ccnc3ccc(C(F)(F)F)cc23)cc(OC)c1OC` [GW577382], the “%Inh” value came to 0%.

With `COc1cccc(-n2cnc3c(N)ncnc32)c1` [SKF-97416], the “%Inh” value turned out to be 39%. The same measure, in the same setting: the result for `COc1ccc(-c2cc3c(C)nc(N)nc3n([C@H]3CC[C@H](OCCO)CC3)c2=O)cn1` reads 0%. Same read-out and setting: in the case of `COc1cc2ncn(-c3cc(OCCCc4ccccc4)c(C(N)=O)s3)c2cc1OC` [GSK205189] it was 0%.

In the case of `CN1C(=O)C(Nc2ccccc2)=C(c2ccccc2)C1=O` [SB-300079], the “%Inh” value amounted to 12%. Still for that read-out and setting: in the case of `O=C(NCc1cccs1)c1cc(C(=O)c2c(Cl)cccc2Cl)c[nH]1` [GW823670] it was 29%; in that of `CCCNC(=O)Nc1ccc(Oc2ncnc3ccn(C)c23)cc1`, 10%; in that of `Nc1nccc2scc(-c3ccc4c(c3)CCN4C(=O)Cc3ccccc3)c12` [GSK2576924], 0%. On the same count and under the same terms, the result for `CCC(=O)c1c(-c2ccccc2)c2cc(Cl)ccc2c(=O)n1Cc1cc(S(C)(=O)=O)n(CCC(C)(C)O)n1` reads 7%; that for `Nc1nc(N)c2nc(-c3ccccc3)[nH]c2n1` [SKF-12778], 9%; that for `COc1ccc(-c2cc3c(C)nc(N)nc3n([C@H]3CC[C@H](O)CC3)c2=O)cn1`, 0%.

As to `Cc1ccccc1COc1cc(-n2cnc3cc(Cl)ccc32)sc1C(N)=O` [GW813349], the “%Inh” value was determined as 0%. Take `COc1ccc(-n2cnc3c(N)ncnc32)cc1` [SKF-97236]: the “%Inh” value is 10%. The same measure, in the same setting: in the case of `COC(=O)c1c(-c2ccccc2)c2cc(C)ccc2c(=O)n1Cc1ccccc1` it was 0%. On the same count and under the same terms, in the case of `O=C(Nc1n[nH]c2cc(-c3ccccc3F)ccc12)C1CC1` [SB-733371] it was 8%; in that of `COc1cc(Nc2nccc(N3CCC(NC(=O)C4COc5ccccc5O4)C3)n2)cc(OC)c1OC` (stereo not shown) [GSK1379761], 0%. On the same count and under the same terms, the result for `O=C(Nc1n[nH]c2nc(-c3ccccc3)c(Cl)cc12)C1CC1` [SB-734909] reads 20%. Turning to `O=c1cc(N2CCOCC2)nc2n(Cc3ccc(F)c(Cl)c3)ccn12` [GSK2297099], the “%Inh” value is given as 0%.
